From PubChem BioAssay (NCATS)
Inconclusive results are not listed. Active and inactive are the calls of the source. The call rests on the fitted dose curve; in most records, active means well fitted curve in the direction sought with a large enough effect; inconclusive means small, poorly fitted or top-dose-only effect, or another doubt; inactive means no such curve, though single readings can be large; an effect the other way counts as inactive or inconclusive.

Key:
[1] = biological target: Rap guanine nucleotide exchange factor 3 (Homo sapiens) (UniProt O95398); assay: Confirmatory qHTS for agonist of cAMP-regulated guanine nucleotide exchange factor 3 (EPAC1) (AID 1645881);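 further: EPAC1 catalysed release of BODIPY-GDP from Rap1B seen as fluorescence loss; 100% = effect of cAMP agonist control; nearly all actives have a fitted effect of over 75% in size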
[2] = biological target: Rap guanine nucleotide exchange factor 4 (Homo sapiens) (UniProt Q8WZA2); assay: Confirmatory qHTS for agonist of cAMP-regulated guanine nucleotide exchange factor 4 (EPAC2) (AID 1645884);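 further: nucleotide exchange releases bodipy-GDP from Rap1 and this lowers its fluorescence; on the % scale 0 is the no-effect control and ±100 the full control effect; nearly all actives have a fitted effect of over 65% in size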
[3] = biological target: Rap guanine nucleotide exchange factor 3 (Homo sapiens) (UniProt O95398); assay: Counterscreen qHTS for antagonist of cAMP-regulated guanine nucleotide exchange factor 3 (EPAC1) (AID 1645888);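 further: fluorescence loss as bound BODIPY-GDP is released from Rap1B; % of control where 0% means no effect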
In short: (§1)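 Measured: fluorescence of BODIPY-GDP bound to Rap1B, which falls as exchange proceeds. Conditions include 50 uM competing GDP, 5 and 30 min reads, and a later cAMP challenge for antagonist detection.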

[4] = biological target: Rap guanine nucleotide exchange factor 3 (Homo sapiens) (UniProt O95398); assay: Counterscreen qHTS for agonist of cAMP-regulated guanine nucleotide exchange factor 3 (EPAC1) (AID 1645889); further: % of control where 0% means no effect; nearly all actives have a fitted effect of over 40% in size
In short: as §1

Chain of Rap guanine nucleotide exchange factor 4 (Homo sapiens) (Q8WZA2 whole entry, looked up): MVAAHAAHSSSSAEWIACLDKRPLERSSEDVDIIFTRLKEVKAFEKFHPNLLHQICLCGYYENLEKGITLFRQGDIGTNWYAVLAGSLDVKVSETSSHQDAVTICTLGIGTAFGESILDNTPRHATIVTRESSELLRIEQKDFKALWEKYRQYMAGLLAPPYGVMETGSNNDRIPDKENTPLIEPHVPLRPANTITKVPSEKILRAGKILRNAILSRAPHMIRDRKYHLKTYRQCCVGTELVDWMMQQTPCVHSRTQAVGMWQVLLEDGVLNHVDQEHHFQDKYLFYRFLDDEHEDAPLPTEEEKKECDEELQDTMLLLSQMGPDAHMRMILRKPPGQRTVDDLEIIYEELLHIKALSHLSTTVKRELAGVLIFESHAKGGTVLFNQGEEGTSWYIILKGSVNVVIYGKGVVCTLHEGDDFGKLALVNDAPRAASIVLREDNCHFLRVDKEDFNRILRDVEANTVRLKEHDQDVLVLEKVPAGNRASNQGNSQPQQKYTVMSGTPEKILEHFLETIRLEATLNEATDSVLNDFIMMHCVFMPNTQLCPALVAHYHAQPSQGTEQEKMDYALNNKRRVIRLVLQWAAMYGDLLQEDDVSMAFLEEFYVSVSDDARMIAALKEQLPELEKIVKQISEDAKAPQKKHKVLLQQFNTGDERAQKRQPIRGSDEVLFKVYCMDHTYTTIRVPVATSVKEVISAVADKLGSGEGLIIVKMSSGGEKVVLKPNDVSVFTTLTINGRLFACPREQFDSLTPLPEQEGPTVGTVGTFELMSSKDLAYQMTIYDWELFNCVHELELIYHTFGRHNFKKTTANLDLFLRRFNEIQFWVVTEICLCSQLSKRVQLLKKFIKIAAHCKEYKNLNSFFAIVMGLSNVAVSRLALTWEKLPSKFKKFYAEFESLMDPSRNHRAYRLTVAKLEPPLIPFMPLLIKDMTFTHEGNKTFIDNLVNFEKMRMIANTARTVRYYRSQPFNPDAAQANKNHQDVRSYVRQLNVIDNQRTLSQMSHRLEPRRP
Chain of Rap guanine nucleotide exchange factor 3 (Homo sapiens) (O95398 whole entry, looked up): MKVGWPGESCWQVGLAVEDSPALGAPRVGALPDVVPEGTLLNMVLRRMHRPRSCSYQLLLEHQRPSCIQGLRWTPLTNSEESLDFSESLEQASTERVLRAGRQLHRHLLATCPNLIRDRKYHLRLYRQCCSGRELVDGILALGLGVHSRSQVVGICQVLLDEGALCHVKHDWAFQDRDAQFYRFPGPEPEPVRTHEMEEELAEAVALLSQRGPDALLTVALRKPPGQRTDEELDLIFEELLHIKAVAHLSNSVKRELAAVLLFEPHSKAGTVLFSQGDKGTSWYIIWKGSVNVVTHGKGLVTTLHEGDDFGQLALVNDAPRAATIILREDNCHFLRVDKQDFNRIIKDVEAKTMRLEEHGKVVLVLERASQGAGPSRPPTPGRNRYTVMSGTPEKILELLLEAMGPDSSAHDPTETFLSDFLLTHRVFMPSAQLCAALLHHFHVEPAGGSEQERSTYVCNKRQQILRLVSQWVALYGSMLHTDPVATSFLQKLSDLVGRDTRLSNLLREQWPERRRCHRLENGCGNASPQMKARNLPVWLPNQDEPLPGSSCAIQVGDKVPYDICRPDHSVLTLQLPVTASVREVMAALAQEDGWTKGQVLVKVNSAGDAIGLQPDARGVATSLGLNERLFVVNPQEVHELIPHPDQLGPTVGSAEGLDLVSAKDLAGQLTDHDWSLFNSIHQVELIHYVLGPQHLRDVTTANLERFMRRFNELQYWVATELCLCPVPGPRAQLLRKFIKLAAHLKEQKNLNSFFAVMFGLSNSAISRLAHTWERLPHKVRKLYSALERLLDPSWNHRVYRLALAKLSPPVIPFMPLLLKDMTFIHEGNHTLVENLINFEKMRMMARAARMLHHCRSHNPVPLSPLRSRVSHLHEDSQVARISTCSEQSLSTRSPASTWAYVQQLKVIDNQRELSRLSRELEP

C/C=C\C=C/C(=O)Nc1cccc(C2=NOC3(C2)C[C@H](C(N)=O)N(C(=O)c2ccc(OC)cc2)C3)c1 (stereo partly drawn)
inactive: Potency [1] | Potency [2] | Potency [3]

Cc1ccc(S(=O)(=O)N2CCN(c3ncnc4sccc34)CC2)cc1C
inactive: Potency [1] | Potency [2] | Potency [3]

COc1cc(/C=C/C(=O)c2ccc3c(c2)OCCO3)cc(Br)c1OCC(=O)N(C)C
inactive: Potency [1] | Potency [2] | Potency [3]

CC(C)=CCc1c(O)ccc2c1OC(c1ccc(O)c(O)c1)CC2=O (stereo not drawn)
inactive: Potency [1] | Potency [2] | Potency [3]

CCCCC(=O)N(C)c1c(CC)nc2c(OCc3ccc(C(F)(F)F)cc3)cccn12
inactive: Potency [1] | activation [2] 3.08% [at 17.1 µM, percent relative to cAMP agonist control] | activity change, negative = inhibition [3] -15.6% [at 30.8 µM]

CCc1noc(C)c1C(=O)Nc1nc2c(C)cc(C)cc2s1
inactive: Potency [1] | Potency [2] | Potency [3]

CC(C)CNC(=O)C1Nc2ccc(OC(F)(F)F)cc2C2C=CCC12 (stereo not drawn)
inactive: Potency [1] | Potency [2] | Potency [3]

COc1ccccc1[C@@]1(C)ON(c2ccccc2C(F)(F)F)C1=O
inactive: Potency [1] | Potency [2] | Potency [3]

CC(C)=CCc1c(O)cc(O)c2c1OC(c1ccc(O)cc1)CC2=O (stereo not drawn)
inactive: Potency [1] | Potency [2] | Potency [3]

Cc1ccc(CNc2cc(C)nc3nc(-c4cccc(C)c4)nn23)cc1
inactive: Potency [1] | Potency [2] | Potency [3]

Cc1cccc(OC(=O)Nc2ccc(C(=O)O)c(O)c2)c1
inactive: Potency [1] | activation [2] -3.1% [at 17.1 µM, percent relative to cAMP agonist control] | activity change, negative = inhibition [3] -25.7% [at 30.8 µM] | activation [4] -3.96% [at 30.8 µM]

O=[N+]([O-])c1ccc(C=NNc2ccc(S(=O)(=O)O)cc2)cc1
inactive: Potency [1] | activation [2] -6.29% [at 17.1 µM, percent relative to cAMP agonist control] | activity change, negative = inhibition [3] -18.7% [at 30.8 µM] | activation [4] 6.23% [at 30.8 µM]

Cc1ccc2oc(=O)c3cnn(CC(=O)NC4CCC(C)CC4)c3c2c1 (stereo not drawn)
inactive: Potency [1] | Potency [2] | Potency [3] | Potency [4]

Cc1cc(C(C)(C)C)cc(C)c1COC(=O)c1cccnc1
inactive: Potency [1] | Potency [2] | Potency [3] | Potency [4]

CCc1cc(=O)oc2cc(C)cc(OCC(=O)N[C@@H](CSCc3ccccc3)C(=O)O)c12
inactive: Potency [1] | Potency [2] | Potency [3] | Potency [4]

CCOC(=O)[C@H](C)N1[C@H](C)[C@H](c2ccccc2)Oc2ccc(Cl)cc2S1(=O)=O
inactive: Potency [1] | activation [2] 3.08% [at 17.1 µM, percent relative to cAMP agonist control] | activity change, negative = inhibition [3] 6.25% [at 30.8 µM] | activation [4] 25.5% [at 30.8 µM]

NS(=O)(=O)c1ccc(N/N=C/c2ccc(C(=O)O)cc2)c([N+](=O)[O-])c1
inactive: Potency [1] | Potency [2] | Potency [3] | Potency [4]
